# Results as given in PubChem BioAssay (Tox21).
# Several values for one entry are separate records, joined by “and”; a condition that tells them apart may be missing. Identical values can stand only once. Records with an inconclusive call do not appear. Where a call stands in place of a potency, no number is given. Some structures have more than one record in an assay (separate samples or runs), and their calls can disagree. Activity calls are given as the source filed them. Unless noted, calls come from the whole dose curve; as a rule, active = well fitted curve in the direction sought with a large enough effect in the repeat runs; inconclusive = weak or mixed curves; inactive = no such curve, though single readings can be large; an effect the other way counts as inactive or inconclusive.
# Columns and labels:
# [1] = qHTS assay to identify small molecule agonists of the hypoxia (HIF-1) signaling pathway - cell viability counter screen (AID 1224844; calls by dose curve; note: nearly all actives have a fitted effect of over 50% in size; note: potency is the fitted concentration of half-maximal effect)
# Method in brief: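 ME-180 HRE-bla cells, 2,000/well, 0.5% dialyzed FBS; 5 hr settle, 17 hr compound at 37C/5% CO2; CCF4-AM reporter read first, then CellTiter-Glo luminescence after 30 min RT.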
# [2] = qHTS assay to identify small molecule agonists of H2AX (AID 1224845; active = well fitted activation curve with a large enough effect in the signal ratio in the repeat runs, not every such curve was filed as active; the % refers to the signal ratio; note: potency is the fitted concentration of half-maximal effect)
# Method in brief: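 Wild-type CHO-K1 cells plated overnight, then exposed 3 hr at 37C to compounds at 15 concentrations (0.76% DMSO). Lysed, then HTRF anti-pH2AX(S139)-cryptate/anti-H2AX-d2 detection after 24 hr at room temperature; emissions 665 and 620 nm.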
# [3] = qHTS assay to identify small molecule agonists of H2AX - cell viability counter screen (AID 1224847; calls by dose curve; note: nearly all actives have a fitted effect of over 30% in size; note: potency is the fitted concentration of half-maximal effect)
# Method in brief: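 We seed wild-type CHO-K1 cells overnight, treat them for 3 hr at 37C with compounds in 15-concentration series, and quantify remaining viability by CellTiter-Glo luminescence.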
# [4] = qHTS assay to identify small molecule antagonists of the estrogen related receptor (ERR) signaling pathway from Tox21 library (AID 1224848); note: nearly all actives have a fitted effect of over 50% in size; note: potency is the fitted concentration of half-maximal effect
# Method in brief: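 Cells: ERR line, 2,000/well; 6 h preincubation 37 C/5% CO2. Cpd in DMSO via pin tool; 18 h, 37 C. ONE-Glo, 30 min RT, luminescence.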
# [5] = qHTS assay to identify small molecule agonists of the estrogen related receptor (ERR) signaling pathway from Tox21 library (AID 1224849; calls by dose curve; note: nearly all actives have a fitted effect of over 15% in size); conditions: ERR reporter cell line, ONE-Glo luciferase, 18 h
# Method in brief: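 ERR cells, 6 h pre-incubation 37 C/5% CO2; cpd in DMSO pinned; 18 h 37 C; ONE-Glo added, 30 min RT; luminescence read. Agonist mode, qHTS.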
# [6] = qHTS RealTime-Glo MT Cell Viability Assay in HepG2 cells - 24 hour (AID 1224867); note: nearly all actives have a fitted effect of over 50% in size
# Method in brief: (§1)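 Viability was tracked continuously by NanoLuc luminescence from prosubstrate reduced by living HepG2 cells, at successive time points over 40 h of compound exposure. Cells with reagent were preincubated 5 h at 37 °C before compound addition.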
# [7] = qHTS RealTime-Glo MT Cell Viability Assay in HEK293 cells - 32 hour (AID 1224868); note: nearly all actives have a fitted effect of over 50% in size; note: potency is the fitted concentration of half-maximal effect
# Method in brief: (§2)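 Viability tracked continuously by luminescence as live cells reduce a prosubstrate for NanoLuc; HEK293 cells preincubated 5 h, compound-treated at 37 C, and read at 0, 8, 16, 24, 32 and 40 h.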
# [8] = A CellTox Green Cytotoxicity Assay to monitor cytotoxicity in HEK293 cells - 0 hour (AID 1224869); note: nearly all actives have a fitted effect of over 50% in size
# Method in brief: (§3)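 Nonlytic real-time cytotoxicity: HEK293 + CellTox Green reagent plated, 5 h preincubation, pintool compound addition (23 nL in DMSO), 37 C for 40 h, fluorescence measured at successive time points.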
# [9] = qHTS RealTime-Glo MT Cell Viability Assay in HepG2 cells - 40 hour (AID 1224870); note: nearly all actives have a fitted effect of over 50% in size
# Method in brief: (§4)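 HepG2 cells mixed with RealTime-Glo MT reagents (NanoLuc plus cell-permeant prosubstrate) were seeded at 600 cells/well, incubated 5 h at 37 C/5% CO2, then pinned with compounds in DMSO; nonlytic luminescence tracked viability during 40 h treatment.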
# [10] = A CellTox Green Cytotoxicity Assay to monitor cytotoxicity in HEK293 cells - 40 hour (AID 1224871); note: nearly all actives have a fitted effect of over 45% in size; note: potency is the fitted concentration of half-maximal effect
# Method in brief: as §3
# [11] = qHTS RealTime-Glo MT Cell Viability Assay in HEK293 cells - 16 hour (AID 1224872); note: nearly all actives have a fitted effect of over 50% in size; note: potency is the fitted concentration of half-maximal effect
# Method in brief: as §2
# [12] = qHTS RealTime-Glo MT Cell Viability Assay in HepG2 cells - 8 hour (AID 1224873); note: nearly all actives have a fitted effect of over 55% in size
# Method in brief: as §4
# [13] = qHTS RealTime-Glo MT Cell Viability Assay in HEK293 cells - 40 hour (AID 1224874); conditions: RealTime-Glo luminescence; max response: stronger effect = lower value; note: nearly all actives have a fitted effect of over 50% in size; note: potency is the fitted concentration of half-maximal effect
# Method in brief: (§5)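 Cells were seeded together with NanoLuc luciferase and a prosubstrate that viable cells reduce to a luciferase substrate. After a 5 h incubation at 37 C/5% CO2, compounds were added and luminescence was measured repeatedly during 40 h of treatment.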
# [14] = A CellTox Green Cytotoxicity Assay to monitor cytotoxicity in HEK293 cells - 24 hour (AID 1224875); note: nearly all actives have a fitted effect of over 45% in size
# Method in brief: as §3
# [15] = A CellTox Green Cytotoxicity Assay to monitor cytotoxicity in HepG2 cells - 16 hour (AID 1224876); note: nearly all actives have a fitted effect of over 45% in size
# Method in brief: (§6)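 Read-out is fluorescence of a cyanine dye excluded from live cells that stains DNA of dead HepG2 cells, with signal proportional to cytotoxicity. Plates were read at 0, 8, 16, 24, 32 and 40 h after compound addition.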
# [16] = qHTS RealTime-Glo MT Cell Viability Assay in HepG2 cells - 32 hour (AID 1224877); note: nearly all actives have a fitted effect of over 55% in size
# Method in brief: as §1
# [17] = A CellTox Green Cytotoxicity Assay to monitor cytotoxicity in HepG2 cells - 40 hour (AID 1224879); note: nearly all actives have a fitted effect of over 40% in size; note: potency is the fitted concentration of half-maximal effect
# Method in brief: as §6
# [18] = qHTS RealTime-Glo MT Cell Viability Assay in HEK293 cells - 0 hour (AID 1224880); note: top concentration of the series differs between compounds; nearly all actives have a fitted effect of over 45% in size
# Method in brief: as §5
# [19] = A CellTox Green Cytotoxicity Assay to monitor cytotoxicity in HepG2 cells - 24 hour (AID 1224878); note: nearly all actives have a fitted effect of over 45% in size
# Method in brief: as §6
smiles,measurement,setting,value
CCCCCCCCCCCCCO,Potency,[1],inactive
same,Potency,[2],inactive
same,Potency,[3],inactive
same,Potency,[4],inactive
same,"activity change, positive = activation",[5]; at 92.4 µM (top of the series),0.0318% (inactive) and 3.04% (inactive)
same,Potency,[6],inactive
same,Potency,[7],inactive
same,Potency,[8],inactive
same,Potency,[9],inactive
same,Potency,[10],inactive
same,Potency,[11],inactive
same,Potency,[12],inactive
same,max response,[13],3.82% (inactive) and -0.0255% (inactive)
same,Potency,[14],inactive
same,Potency,[15],inactive
same,Potency,[16],inactive
OC[C@@H](O)[C@@H](O[C@@H]1O[C@H](CO)[C@H](O)[C@H](O)[C@H]1O)[C@H](O)[C@@H](O)CO,Potency,[1],inactive
same,Potency,[2],inactive
same,Potency,[3],inactive
same,Potency,[4],inactive
same,"activity change, positive = activation",[5]; at 42.5 µM (top of the series),4.37% (inactive)
same,"activity change, positive = activation",[5]; at 92.4 µM (top of the series),5.88% (inactive)
same,Potency,[6],inactive
same,Potency,[7],inactive
same,Potency,[8],inactive
same,Potency,[9],inactive
same,Potency,[10],inactive
same,Potency,[11],inactive
same,Potency,[12],inactive
same,max response,[13],5.89% (inactive) and 2.02% (inactive)
same,Potency,[14],inactive
same,Potency,[15],inactive
same,Potency,[16],inactive
same,Potency,[17],inactive
same,Potency,[18],inactive
NCCOCCO,Potency,[1],inactive
same,Potency,[2],inactive
same,Potency,[3],inactive
same,Potency,[4],inactive
same,"activity change, positive = activation",[5]; at 92.4 µM (top of the series),-2.16% (inactive) and 1.44% (inactive)
same,Potency,[6],inactive
same,Potency,[8],inactive
same,Potency,[9],inactive
same,Potency,[10],inactive
same,Potency,[11],inactive
same,max response,[13],6.45% (inactive) and 5.26% (inactive)
same,Potency,[14],inactive
same,Potency,[15],inactive
same,Potency,[16],inactive
same,Potency,[17],inactive
same,Potency,[18],inactive
CC1(C)OC(=O)NC1=O,Potency,[1],inactive
same,Potency,[2],inactive
same,Potency,[3],inactive
same,Potency,[4],inactive
same,"activity change, positive = activation",[5]; at 42.5 µM (top of the series),3.88% (inactive)
same,"activity change, positive = activation",[5]; at 92.4 µM (top of the series),4.19% (inactive)
same,Potency,[6],inactive
same,Potency,[8],inactive
same,Potency,[9],inactive
same,Potency,[10],inactive
same,Potency,[11],inactive
same,Potency,[12],inactive
same,max response,[13],-4.09% (inactive) and 7.44% (inactive)
same,Potency,[14],inactive
same,Potency,[15],inactive
same,Potency,[16],inactive
same,Potency,[19],inactive
same,Potency,[17],inactive
same,Potency,[18],inactive
Cc1ccc([N+](=O)[O-])c(C)c1,Potency,[1],4.37 µM (active) and inactive
same,Potency,[2],4.5 µM (active) and inactive
same,Potency,[3],inactive
same,Potency,[4],12.2 µM (active) and inactive
same,"activity change, positive = activation",[5]; at 92.4 µM (top of the series),6.89% (inactive)
same,Potency,[6],inactive
same,Potency,[7],38.9 µM (active) and inactive
same,Potency,[8],inactive
same,Potency,[9],inactive
same,Potency,[10],24.6 µM (active) and inactive
same,Potency,[11],38.9 µM (active) and inactive
same,Potency,[12],inactive
same,Potency,[13],38.9 µM (active)
same,max response,[13],-10.8% (inactive)
same,Potency,[14],inactive
same,Potency,[15],inactive
same,Potency,[16],inactive
same,Potency,[17],17.4 µM (active) and inactive
same,Potency,[18],inactive
CC(=O)Oc1c(C)c(C)c2c(c1C)CC[C@@](C)(CCC[C@H](C)CCC[C@H](C)CCCC(C)C)O2,Potency,[1],inactive
same,Potency,[2],inactive
same,Potency,[3],inactive
same,Potency,[4],inactive
same,"activity change, positive = activation",[5]; at 42.5 µM (top of the series),0% (inactive)
same,"activity change, positive = activation",[5]; at 92.4 µM (top of the series),5.86% (inactive)
same,Potency,[6],inactive
same,Potency,[8],inactive
same,Potency,[9],inactive
same,Potency,[10],inactive
same,Potency,[11],inactive
same,max response,[13],0.83% (inactive) and -4.95% (inactive)
same,Potency,[14],inactive
same,Potency,[15],inactive
same,Potency,[16],inactive
same,Potency,[19],inactive
same,Potency,[17],inactive
same,Potency,[18],inactive
OC[C@H]1O[C@@H]2O[C@H]3[C@H](O)[C@@H](O)[C@@H](O[C@H]4[C@H](O)[C@@H](O)[C@@H](O[C@H]5[C@H](O)[C@@H](O)[C@@H](O[C@H]6[C@H](O)[C@@H](O)[C@@H](O[C@H]7[C@H](O)[C@@H](O)[C@@H](O[C@H]1[C@H](O)[C@H]2O)O[C@@H]7CO)O[C@@H]6CO)O[C@@H]5CO)O[C@@H]4CO)O[C@@H]3CO,Potency,[1],inactive
same,Potency,[2],inactive
same,Potency,[3],inactive
same,Potency,[6],inactive
same,Potency,[7],inactive
same,Potency,[8],inactive
same,Potency,[9],inactive
same,Potency,[10],inactive
same,Potency,[11],inactive
same,Potency,[12],inactive
same,max response,[13],-4.99% (inactive) and 23.3% (inactive)
same,Potency,[14],inactive
same,Potency,[15],inactive
same,Potency,[16],inactive
same,Potency,[19],inactive
same,Potency,[17],inactive
CCC/C=C/C=O,Potency,[1],inactive
same,Potency,[2],inactive
same,Potency,[3],inactive
same,Potency,[6],inactive
same,Potency,[7],inactive
same,Potency,[8],inactive
same,Potency,[9],inactive
same,Potency,[10],inactive
same,Potency,[11],inactive
same,Potency,[12],inactive
same,max response,[13],-4.27% (inactive) and 1.77% (inactive)
same,Potency,[14],inactive
same,Potency,[15],inactive
same,Potency,[16],inactive
same,Potency,[19],inactive
same,Potency,[17],inactive
same,Potency,[18],inactive
C/C=C/C(=O)N(CC)c1ccccc1C,Potency,[1],inactive
same,Potency,[2],inactive
same,Potency,[3],inactive
same,Potency,[4],inactive
same,"activity change, positive = activation",[5]; at 42.5 µM (top of the series),9.15% (inactive)
same,"activity change, positive = activation",[5]; at 92.4 µM (top of the series),-2.58% (inactive)
same,Potency,[6],inactive
same,Potency,[7],inactive
same,Potency,[8],inactive
same,Potency,[9],inactive
same,Potency,[10],inactive
same,Potency,[11],inactive
same,max response,[13],1.07% (inactive) and 4.13% (inactive)
same,Potency,[14],inactive
same,Potency,[15],inactive
same,Potency,[16],inactive
same,Potency,[19],inactive
same,Potency,[17],inactive
same,Potency,[18],inactive
COc1ccc(-c2coc3cc(O)cc(O)c3c2=O)cc1,Potency,[1],inactive
same,Potency,[2],inactive
same,Potency,[3],36 µM (active)
same,Potency,[6],inactive
same,Potency,[8],inactive
same,Potency,[9],inactive
same,Potency,[10],inactive
same,Potency,[13],49.4 µM (active)
same,Potency,[14],inactive
same,Potency,[16],inactive
same,Potency,[17],55.4 µM (active)
Nc1cc(Cl)c(N)c(Cl)c1,Potency,[1],inactive
same,Potency,[3],inactive
same,Potency,[6],inactive
same,Potency,[8],inactive
same,Potency,[9],inactive
same,Potency,[10],inactive
same,Potency,[11],inactive
same,Potency,[12],inactive
same,max response,[13],25.2% (inactive)
same,Potency,[14],inactive
same,Potency,[15],inactive
same,Potency,[16],inactive
same,Potency,[19],inactive
same,Potency,[17],inactive
